Measurements: PubChem BioAssay AID1986 (Sanford-Burnham Center for Chemical Genomics, 2009)
Screen size: about 290,000 compounds; about 890 (0.31%) were called active. No stated cut-off is given here; in the data, active means inhibition mostly above about 52% (no sharp cut-off); inactive means mostly below about 76%. The list comes from a sample in which actives are over-represented; it also holds similar structures and randomly drawn compounds.

Assay: inhibitors of HIV fusion peptide binding, primary screen, biochemical, uHTS, fluorescence dequenching (AID 1986)
Settings: cell-free peptide binding, 30 min, stronger effect = higher value
[1] = measured here: repeat confirmation average inhibition, at 18.6 µM

Row | Structure (SMILES) | inhibition (at 20 µM) | inhibition [1]
1 | O=c1c2[nH]c3cccc(Cl)c3c2ncn1Cc1ccncc1 | 0.2% (inactive) | –
2 | O=C(Cc1ccc([N+](=O)[O-])cc1)Nc1ccc2c(c1)OCO2 | 0.9% (inactive) | –
3 | O=C(c1cc(S(=O)(=O)N2CCCCC2)ccc1Cl)N1CCOCC1 | 0.1% (inactive) | –
4 | O=C1S/C(=C\C=C\c2ccco2)C(=O)N1c1ccccc1 | 54.9% (inactive) | -0.6%
5 | COC(=O)Nc1nnc(-c2ccccc2Cl)s1 | -1.6% (inactive) | –
6 | COc1cc(/C=C2\SC(=Nc3ccc(F)cc3)N(c3ccc(F)cc3)C2=O)ccc1OCC(=O)O | 35.3% (inactive) | –
7 | O=C1N/C(=N/NC(=O)c2cccc3ccccc23)S/C1=C\c1ccccc1OCc1ccccc1 | 80.3% (active) | –
8 | COc1ccccc1N1CCN(C(=O)CCc2ccc(S(=O)(=O)NCC(C)C)cc2)CC1 | 0.1% (inactive) | –
9 | C#CCn1c(-c2cccs2)nc2ccccc21 | 0% (inactive) | –
10 | O=C(Cc1cccs1)N/N=C/C=C\c1ccco1 | 69.7% (active) | –
11 | Cc1ccccc1C(=NC(=O)c1ccccc1)c1ccccc1 | 0.6% (inactive) | –
12 | COc1cccc(/C=N/NC(=O)c2[nH]c(C)c(C(=O)N/N=C/c3cccc(OC)c3O)c2C)c1O | 4.6% (inactive) | –
13 | COc1cc(/C=C2\SC(c3ccc(C)cc3)=NC2=O)ccc1O | 36.7% (inactive) | –
14 | Cc1c(C(=O)OCC(=O)N(C)c2ccccc2)oc2ccccc12 | 1.2% (inactive) | –
15 | COc1cc(C=C(c2nc3ccccc3s2)c2nc3ccccc3s2)ccc1O | 8.2% (inactive) | –
16 | CC(/C=C1\SC(=S)N(NS(=O)(=O)c2ccccc2)C1=O)=C\c1ccccc1 | 40.6% (inactive) | –
17 | O=C(NC(Cc1ccccc1)C(=O)O)/C(=C\c1ccc(F)cc1)NC(=O)c1ccccc1 (centres undefined) | 12.8% (inactive) | –
18 | N#Cc1c(N)sc(=S)c2c1CCN(Cc1ccccc1)C2 | 86.2% (active) | –
19 | O=C1Nc2ccccc2Oc2cc([N+](=O)[O-])cc(Oc3ccccc3)c21 | 59.7% (active) | –
20 | CCOC(=O)C1Nc2ccc(C(=O)O)cc2C2C=CCC12 (centres undefined) | 38% (inactive) | –
21 | O=C(CSc1n[nH]c(=O)[nH]c1=O)NC1CCCCC1 | -0.2% (inactive) | –
22 | CCOc1ccc2cc(C(=O)NCc3ccccc3)c(=N)oc2c1 | 0.1% (inactive) | –
23 | N#C/C(=C/c1ccc(OCc2ccc(C(=O)O)cc2)c(Br)c1)c1cccc(F)c1 | 87.9% (active) | –
24 | CCN(CC)S(=O)(=O)c1ccc(NC(=S)NC(=O)C2CCC2)cc1 | 0.1% (inactive) | –
25 | Cc1nc(C2COc3ccccc3O2)sc1C(=O)O (centres undefined) | 1.6% (inactive) | –

Row | Structure (SMILES) | inhibition (at 20 µM) | inhibition [1]
26 | CCCCCOc1ccc(/C=c2\sc3nc(=O)c(-c4ccccc4)nn3c2=O)cc1OC | 51.8% (active) | –
27 | CC1=C(C(=O)Nc2ccccn2)C(c2ccccc2)n2ncnc2N1 (centres undefined) | -2.7% (inactive) | –
28 | C=CCOc1ccc(C2/C(=C(\O)c3ccc4c(c3)OCCO4)C(=O)C(=O)N2CCCN2CCOCC2)cc1 (centres undefined) | -1.6% (inactive) | –
29 | O=C1CCC(C(=O)Nc2cc(C(F)(F)F)ccc2-n2cncn2)=NN1 | -0.2% (inactive) | –
30 | COc1ccccc1NS(=O)(=O)c1ccc(N/N=C/c2c(C)nn(-c3ccccc3)c2N2CCCC2)c([N+](=O)[O-])c1 | -5.2% (inactive) | –
31 | CC1=C(C#N)c2nc(N)c(C#N)c(C)c2/C1=C\c1ccc(OCC(=O)O)c(Cl)c1 | 28% (inactive) | –
32 | CCCC1Nc2ccc(C(=O)O)cc2C2C=CCC12 (centres undefined) | 49.7% (inactive) | –
33 | O=C1c2ccccc2C(=O)N1c1ccc(Cl)cc1 | -5.5% (inactive) | –
34 | COc1ccc(/C=C/C(=O)NC(=S)Nc2cc3oc4ccccc4c3cc2OC)cc1 | 1.6% (inactive) | –
35 | COc1cc(C2CC(=O)N(CC(=O)NCC3CCCO3)c3ccccc3S2)cc(OC)c1OC (centres undefined) | 0.6% (inactive) | –
36 | CN(C)C(=O)CSc1nnc(Cc2ccccc2)n1CC1CCCO1 (centres undefined) | -1.3% (inactive) | –
37 | COc1ccc(/C=c2\s/c(=C/C(=O)c3ccc(C)cc3)[nH]c2=O)cc1OC | 77.2% (active) | –
38 | Nc1nc2ccccc2[nH]1 | -0.4% (inactive) | –
39 | CCC1=NN2C(=N)/C(=C/c3ccc(OS(=O)(=O)c4ccc(C)cc4)c(OC)c3)C(=O)N=C2S1 | 46.6% (inactive) | –
40 | N#C/C(=C/c1ccc(N2CCCCC2)o1)C(=O)NCCc1c[nH]c2ccccc12 | 11.8% (inactive) | –
41 | Nc1c(C(=O)OCC2CCCO2)c2nc3ccccc3nc2n1-c1ccc2c(c1)OCCO2 (centres undefined) | 0.3% (inactive) | –
42 | O=C(CCCN1C(=O)/C(=C\c2ccco2)SC1=S)Nc1ccc(O)cc1C(=O)O | 72% (inactive) | 13%
43 | O=C(Nc1nc(-c2ccco2)c(-c2ccco2)s1)C1CC(=O)N(c2ccc3c(c2)OCCO3)C1 (centres undefined) | 59.5% (active) | –
44 | N#Cc1c(N2CCCCC2)nc(N2CCCCC2)c2c1CCN(Cc1ccccc1)C2 | 8.7% (inactive) | –
45 | COC(=O)c1cc(N2CCN(C)CC2)nc2ccccc12 | 114% (active) | –
46 | CN(C)n1cnc2ccsc2c1=O | 1.1% (inactive) | –
47 | COc1ccc(CNc2cc(C)nc3ccc(OC)cc23)cc1 | -0.2% (inactive) | –
48 | Cc1ccc(C(=O)Nc2ccc(Oc3ccc(C(=O)O)c(C(=O)O)c3)cc2)cc1C | 17.4% (inactive) | –
49 | COc1ccc(NC(=O)/C(C#N)=C\c2ccc(N3CCOCC3)o2)cc1 | 149% (inactive) | –
50 | O=C(CSc1nnc(SCc2ccccc2)s1)N/N=C/C=C\c1ccco1 | 51.3% (active) | –

Row | Structure (SMILES) | inhibition (at 20 µM) | inhibition [1]
51 | O=C(CCCn1c(=S)[nH]c2ccccc2c1=O)NCCSCc1ccccc1 | 1.5% (inactive) | –
52 | COc1cc(OC)c(/C=N/n2c(C)nnc2C)c(OC)c1 | -1.2% (inactive) | –
53 | O=c1[nH]c(C2CCN(S(=O)(=O)c3ccc(S(=O)(=O)NC4CC4)cc3)CC2)nc2c1nnn2Cc1ccccc1 | -0.4% (inactive) | –
54 | COc1cc2c(cc1NC(=O)CSc1nnc(Cc3cccs3)n1C)oc1ccccc12 | -3.3% (inactive) | –
55 | Clc1ccc(Cn2c(/C=C/c3ccco3)nc3ccccc32)cc1 | 58.4% (active) | –
56 | Cc1ccc(/C=C(\C#N)C(=O)NC(C)C)o1 | 1.4% (inactive) | –
57 | CCN(CC)S(=O)(=O)c1cc(NS(=O)(=O)c2cccc(C(=O)O)c2)ccc1C | 1.4% (inactive) | –
58 | CCc1ccccc1N(C(=O)CCC(=O)Nc1cc(C)on1)C(C(=O)NC1CCCC1)c1ccco1 (centres undefined) | 0.8% (inactive) | –
59 | Oc1c(Br)cc(/C=N/n2c(-c3ccccc3)n[nH]c2=S)cc1Br | 64.4% (inactive) | 15.2%
60 | COc1ccc(C(=O)N/N=C(\C)c2ccc3c(c2)C2C=CCC2C(c2ccccc2)N3)cc1 (centres undefined) | 16.5% (inactive) | –
61 | Cc1ccc(C(=O)NCc2ccc3c(c2)OCO3)c(C)c1 | 0.4% (inactive) | –
62 | CC(C)(C)C(=O)Nc1cccc(-c2nc3ccccc3[nH]2)c1 | 1.3% (inactive) | –
63 | Cc1ccc(-n2nnc(-c3cc4ccccc4nc3Cl)n2)cc1 | 0.2% (inactive) | –
64 | Cc1ccc2c(CN3C(=O)NC(C)(c4ccc5c(c4)OCO5)C3=O)cc(=O)oc2c1 (centres undefined) | 3.8% (inactive) | –
65 | CCCn1cnc2scc(-c3ccc(C)cc3)c2c1=O | -1.9% (inactive) | –
66 | Cc1ccc(N=C2NC(=O)/C(=C\c3ccco3)S2)cc1 | 57.5% (active) | –
67 | COc1ccc(C2C(C(=O)N3CCN(c4ccccn4)CC3)CCC(=O)N2c2ccc(OC)cc2)cc1 (centres undefined) | -2.1% (inactive) | –
68 | Cc1ccc(C)c(N(C(=O)c2csnn2)C(C(=O)NC2CCCCC2)c2ccncc2)c1 (centres undefined) | -2.4% (inactive) | –
69 | CCOc1cc(CN2CCCC(N3CCc4ccccc4C3)C2)ccc1O (centres undefined) | -0.5% (inactive) | –
70 | CCOC(=O)c1c(C)[nH]c(C(=O)N/N=C/c2ccc(Br)cc2)c1C | -1.7% (inactive) | –
71 | CCN(CC)CCCNC(=O)CNC(=S)N(CCCN1CCOCC1)Cc1cccs1 | -0.5% (inactive) | –
72 | Cc1ccc(NC(=O)/C=C/c2ccco2)nc1 | 56.5% (active) | –
73 | N#C/C(=C/c1ccc(N2CCCCC2)o1)C(=O)Nc1ccc(Cl)cc1 | 44.8% (inactive) | –
74 | N/C(=N\OC(=O)COc1ccc(Cl)cc1Cl)c1cccnc1 | 1.4% (inactive) | –
75 | O=C(NCCSCc1c(F)cccc1Cl)c1ccco1 | -1.3% (inactive) | –

Row | Structure (SMILES) | inhibition (at 20 µM) | inhibition [1]
76 | CCOc1cc(/C=C2/C(=O)NN(c3cccc(Cl)c3)C2=O)ccc1O | 31.4% (inactive) | –
77 | O=c1cc(O)c2sc(Nc3ccc(F)c(Cl)c3)nc2[nH]1 | 51.4% (active) | –
78 | Clc1ccc(Cc2noc(-c3cccs3)n2)cc1 | 1.2% (inactive) | –
79 | COc1ccc(CNCCCC(=O)Nc2c(Cl)ccc(C)c2Cl)cc1OC | -0.3% (inactive) | –
80 | Cc1ccccc1N=Cc1c(O)n(-c2nccs2)c(=O)c2ccccc12 | 2.3% (inactive) | –
81 | O=C(O)C(Cc1ccccc1)N1C(=O)/C(=C/c2cccs2)SC1=S (centres undefined) | 17.7% (inactive) | –
82 | Cc1cc(-c2csc(NC(=O)c3ccc(C#N)cc3)n2)c(C)n1Cc1ccco1 | 56.1% (active) | –
83 | N#C/C(=C\c1ccc(-c2cccc(C(F)(F)F)c2)o1)C(=O)Nn1cnnc1 | 49.6% (inactive) | –
84 | COc1ccc(/C=C2\C(=O)NC(=S)N2C(=O)c2ccc(C)cc2)cc1 | 63.6% (active) | –
85 | COc1ccc(C(=O)/C(C#N)=N/Nc2ccc([N+](=O)[O-])cc2)cc1 | 5.5% (inactive) | –
86 | CN(C)/C=C1/C=C(C=O)OC1=O | -0.5% (inactive) | –
87 | COc1ccc(-n2c(C)cc(/C=C3\C(=N)N4N=C(CC(=O)N5CCOCC5)SC4=NC3=O)c2C)cc1 | 20.1% (inactive) | –
88 | CCOC(=O)N1CCN(C(=O)C2CCN(S(=O)(=O)c3c(C)cc(C)cc3C)CC2)CC1 | -1.7% (inactive) | –
89 | CCOc1cc(/C=N/NC(=O)CN2CCCCC2)ccc1OCc1ccc(Cl)cc1 | -0.7% (inactive) | –
90 | COc1ccc(OC)c(C2C3CN(C(C)C)CC=C3C(C#N)=C(N)C2(C#N)C#N)c1 (centres undefined) | -0.5% (inactive) | –
91 | Nc1ccc2c(c1)C/C(=C/c1ccco1)C2=O | 73.6% (active) | –
92 | CCOc1ccc2nc(NC(=O)CSc3ccccc3)sc2c1 | 2.6% (inactive) | –
93 | CCN1CCN(Cc2c(O)ccc3c2O/C(=C\C=C\c2ccccc2)C3=O)CC1 | 53.7% (active) | –
94 | COc1cccc2c1C(=O)C=C(C)C2=O | 2.7% (inactive) | –
95 | Cc1ccc(N=Cc2c(O)n(-c3nccs3)c(=O)c3ccccc23)c(C)c1 | 75.3% (active) | 103%
96 | CCOc1ccccc1-c1c2cc(O)c(=O)cc-2oc2cc(O)c(O)cc12 | 118% (active) | –
97 | Cc1ccc2c(c1)S/C(=C/c1ccc[n+](C)c1)N2CCO | -0.9% (inactive) | –
98 | COc1ccccc1C(=O)NNC(=O)c1ccc2ccccc2c1 | 0.5% (inactive) | –
99 | N#Cc1c(N)sc(=S)c2c1CCCC2 | 0% (inactive) | –
100 | COc1ccc(-c2cc(C(F)(F)F)c(C#N)c(SCC(=O)O)n2)cc1 | 2.9% (inactive) | –
